# Measurements reported in PubChem BioAssay (Tox21).
# Active and inactive are the calls of the source. Where a call stands in place of a potency, no number is given. Calls follow the shape of the full dose curve.
# Biological target: Acetylcholinesterase (Homo sapiens) (UniProt P22303)
# Test: Acetylcholinesterase (AChE) small molecule antagonists: enzyme-based qHTS assay with human liver microsomes (AID 1347399); also: nearly all actives have a fitted effect of over 60% in size
# Details: Potency: qHTS inhibition; outcome: qHTS inhibition; series mostly up to 115 µM
# Procedure, shortened: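 Recombinant human AChE (50 mU/mL in the enzyme mix) and human liver microsomes (0.25 mg/mL final) were preincubated with compound and NADPH (0.25 mg/mL final) for 30 min at 37 C. Acetylthiocholine/DTNB was then added; thiocholine was read colorimetrically after 10 min at room temperature.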
# Chain of Acetylcholinesterase (Homo sapiens) (P22303 whole entry, looked up): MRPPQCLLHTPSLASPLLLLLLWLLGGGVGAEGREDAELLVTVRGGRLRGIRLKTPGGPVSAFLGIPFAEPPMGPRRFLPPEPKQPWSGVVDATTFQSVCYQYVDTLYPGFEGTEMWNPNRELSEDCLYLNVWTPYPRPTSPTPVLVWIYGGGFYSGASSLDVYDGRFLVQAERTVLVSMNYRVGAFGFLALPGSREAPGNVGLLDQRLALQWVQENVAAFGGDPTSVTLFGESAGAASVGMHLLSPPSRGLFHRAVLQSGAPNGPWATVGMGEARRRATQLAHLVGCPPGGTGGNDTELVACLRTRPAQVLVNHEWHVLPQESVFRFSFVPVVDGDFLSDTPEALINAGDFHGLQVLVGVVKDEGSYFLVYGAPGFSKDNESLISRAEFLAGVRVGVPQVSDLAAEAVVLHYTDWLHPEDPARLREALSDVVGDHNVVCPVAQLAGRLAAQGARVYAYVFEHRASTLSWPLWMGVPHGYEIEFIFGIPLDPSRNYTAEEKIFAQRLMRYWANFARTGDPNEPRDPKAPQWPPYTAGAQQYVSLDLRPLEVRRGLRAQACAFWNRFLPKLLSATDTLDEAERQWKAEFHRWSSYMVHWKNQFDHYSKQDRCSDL
row,Structure (SMILES),Potency
1,CC[C@H](c1ccc(O)cc1)[C@@H](CC)c1ccc(O)cc1,inactive
2,COc1cc(C(=S)N2CCOCC2)cc(OC)c1OC,inactive
3,C/C(CC(C)C)=N\O,inactive
4,CC(C)N=C(N)/N=C(\N)Nc1ccc(Cl)cc1,inactive
5,C/C(=C1\CCOC(=O)S1)N(C=O)Cc1cnc(C)nc1N,inactive
6,Cc1c(O)cccc1O,inactive
7,O=C1c2ccccc2C(=O)c2cc(S(=O)(=O)O)ccc21,inactive
8,O=C(O)P(=O)(O)O,inactive
9,CC(C)[C@H]1CC[C@@H](C)CC1=O,inactive
10,O=CNNC=O,inactive
11,c1ccc(CCc2ccccc2)cc1,inactive
12,OCCCCC(O)CO (stereo not given),inactive
13,CCCC(C)C(=O)O (stereo not given),inactive
14,CC(=O)Nc1ccc(C)c(Cl)c1,inactive
15,CCCCCCCCCCCCOCCOCCOCCOCCOCCOCCOCCOCCOCCO,inactive
16,CN1C(=O)CC(c2ccccc2)C1=O (stereo not given),inactive
17,Cc1cccc(C)c1NC(=O)CN1CCN(CCCC(c2ccc(F)cc2)c2ccc(F)cc2)CC1,inactive
18,Cc1cc(C(C)(C)C)c(O)c(C(C)(C)C)c1,inactive
19,CCCCCCCCCCCCS,inactive
20,COC(=O)CC(=O)OC,inactive

row,Structure (SMILES),Potency
1,CC(C=O)Cc1ccc(C(C)C)cc1 (stereo not given),inactive
2,Cn1cnc2c(=O)[nH]c(N)nc21,inactive
3,O=C(Cl)c1ccc(C(=O)Cl)cc1,inactive
4,CC#C[C@]1(O)CC[C@H]2[C@@H]3CCC4=CC(=O)CCC4=C3[C@@H](c3ccc(N(C)C)cc3)C[C@@]21C,inactive
5,F[B-](F)(F)F,inactive
6,Cc1c[nH]c2ccccc12,inactive
7,CC(=O)OCCN(CCOC(C)=O)c1ccc(N=Nc2ccc([N+](=O)[O-])cc2C#N)cc1,inactive
8,Cc1cnccn1,inactive
9,c1ccc(Oc2ccccc2)cc1,inactive
10,CC1=C(O)C(=O)OC1C (stereo not given),inactive
11,CCCCCCCCCCCCC,inactive
12,C=C(C)C(=O)O[C@H]1C[C@@H]2CC[C@@]1(C)C2(C)C,inactive
13,CCN1CN(CC)CN(CC)C1,inactive
14,CC(=O)OC/C=C(C)/C=C/C=C(C)/C=C/C1=C(C)CCCC1(C)C,inactive
15,CCCCS,inactive
16,CC1(N)CCC(C(C)(C)N)CC1 (stereo not given),inactive
17,Cc1ccccc1OCC1CO1 (stereo not given),inactive
18,Cc1cc(SC2=C(O)C[C@@](CCc3ccc(N)cc3)(C(C)C)OC2=O)c(C(C)(C)C)cc1CO,inactive
19,CCCCCCCCCCCCCCCC(=O)O,inactive
20,COC(=O)N/N=C/c1c[n+]([O-])c2ccccc2[n+]1[O-],inactive
